# Source: PubChem
# Compounds with a hit are over-represented: about 0.56% of the library has one in this group of screens.
# LDHA inh = qHTS assay for inhibitors of human lactate dehydrogenase. L-lactate dehydrogenase A chain (Homo sapiens), P00338. purified LDHA, NADH/diaphorase-resazurin fluorescence; stronger effect = lower value. activity change, % (values are at about 110 or 230 µM). hit rate 0.15% among 480,000. AID 1347041, 2019; in the data active = activity change below about -30%; inconclusive = mostly about -25% to -30%;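 note: plate controls were DMSO wells for no effect and wells without enzyme for full effect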
#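 Resorufin fluorescence (ex540/em590), read at 0 and 20 min after diaphorase/resazurin addition, reports the NADH left after a 5 min room-temperature reaction of 2 nM human LDH5 with 0.06 mM NADH and 0.2 mM pyruvate.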
# USP1-UAF1 inh = Inhibitors of USP1/UAF1: Primary Screen | Ubiquitin carboxyl-terminal hydrolase 1 (Homo sapiens), O94782 | recombinant USP1/UAF1, Ub-Rhodamine cleavage fluorescence | Potency, µM (doses to about 57.1 µM), inactives show at the highest dose activity change, negative = inhibition, most hits filed as inhibitors | hit rate 0.23% among 390,000; note: potency is the fitted concentration of half-maximal effect; % is set by controls: 0 for no effect and ±100 for the full control effect; nearly all actives have a fitted effect of over 60% in size
#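 USP1/UAF1 complex (1 nM) preincubated 15 min at room temperature with compound, then Ub-Rho substrate (150 nM final) added. Kinetic fluorescence at 480/540 nm over 6 reads at 60 s intervals; 50 mM HEPES pH 7.8, 0.5 mM EDTA, 0.1 mg/ml BSA, 1 mM TCEP, 0.01% Tween-20.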
# EPAC1 antag = qHTS for Antagonist of cAMP-regulated guanine nucleotide exchange factor 3 (EPAC1): primary screen. Rap guanine nucleotide exchange factor 3 (Homo sapiens), O95398. EPAC1 GEF assay, Rap1b-BODIPY-GDP exchange fluorescence. Potency, µM (series often up to 115 µM), for inactives: at the top dose activity change, negative = inhibition, hits mostly inhibitors. hit rate 0.14% among 360,000. AID 720709, 2013;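 note: potency is the fitted concentration of half-maximal effect; plate controls were vehicle for no effect and positive control for full effect; nearly all actives have a fitted effect of over 50% in size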
# Target sequence (O95398 whole entry, looked up): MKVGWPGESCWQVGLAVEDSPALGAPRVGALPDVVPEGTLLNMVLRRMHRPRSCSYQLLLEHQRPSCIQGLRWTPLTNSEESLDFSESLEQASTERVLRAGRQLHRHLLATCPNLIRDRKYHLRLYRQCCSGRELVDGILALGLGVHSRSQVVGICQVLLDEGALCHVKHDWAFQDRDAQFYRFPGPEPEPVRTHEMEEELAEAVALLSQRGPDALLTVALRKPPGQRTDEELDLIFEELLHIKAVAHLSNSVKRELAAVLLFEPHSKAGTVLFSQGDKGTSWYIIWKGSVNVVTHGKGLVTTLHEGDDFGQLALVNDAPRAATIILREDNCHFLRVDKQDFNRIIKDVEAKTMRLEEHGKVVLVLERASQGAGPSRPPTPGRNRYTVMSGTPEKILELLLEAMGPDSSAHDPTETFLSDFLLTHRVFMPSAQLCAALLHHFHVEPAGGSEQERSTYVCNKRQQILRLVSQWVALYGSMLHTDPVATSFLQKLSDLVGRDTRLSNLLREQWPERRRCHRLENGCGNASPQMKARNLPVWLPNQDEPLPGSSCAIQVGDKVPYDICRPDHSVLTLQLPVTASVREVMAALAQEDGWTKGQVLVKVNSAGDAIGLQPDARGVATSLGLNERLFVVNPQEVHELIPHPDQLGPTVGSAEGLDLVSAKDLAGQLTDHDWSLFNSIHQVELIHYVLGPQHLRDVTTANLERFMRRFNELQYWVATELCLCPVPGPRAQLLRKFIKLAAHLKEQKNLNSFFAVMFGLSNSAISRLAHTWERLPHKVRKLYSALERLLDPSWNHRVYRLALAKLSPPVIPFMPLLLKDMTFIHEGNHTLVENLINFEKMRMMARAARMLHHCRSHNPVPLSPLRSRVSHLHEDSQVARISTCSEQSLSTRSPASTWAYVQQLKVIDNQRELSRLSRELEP
# EPAC2 antag = qHTS for Antagonist of cAMP-regulated guanine nucleotide exchange factor 2 (EPAC2): primary screen; Rap guanine nucleotide exchange factor 4 (Homo sapiens), Q8WZA2; hit rate 0.18% among 360,000; Potency, µM (titrated, usually from 114 µM), without a hit: at the highest dose activity, negative = inhibition, usual class: inhibitors; EPAC2 GEF exchange of Rap1B-BODIPY-GDP, fluorescence; note: potency is the fitted concentration of half-maximal effect; % is set by controls: 0 for no effect and ±100 for the full control effect; nearly all actives have a fitted effect of over 45% in size
# EPAC2 agonist = qHTS for Agonist of cAMP-regulated guanine nucleotide exchange factor 4 (EPAC2): primary screen; Rap guanine nucleotide exchange factor 4 (Homo sapiens), Q8WZA2; EPAC2 activation, biochemical qHTS; response scale: 100% = 6.5 mM cAMP response; Potency, µM (highest dose often 154 µM), for the others: at the top dose activation, hits mostly activators; hit rate 0.079% among 360,000; AID 720711, 2013; note: potency is the fitted concentration of half-maximal effect; nearly all actives have a fitted effect of over 50% in size
#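 Each well held 100 nM EPAC2, 250 nM RAP1B-BODIPY-GDP and 50 uM GDP. Fluorescence, read at 5-min intervals to 30 min, was referenced to a 6.5 mM cAMP positive control.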
# EPAC1 agonist = qHTS for Agonist of cAMP-regulated guanine nucleotide exchange factor 3 (EPAC1): primary screen; Rap guanine nucleotide exchange factor 3 (Homo sapiens), O95398; Potency, µM (titrated, usually from 154 µM), for the others: at the top dose activation, most hits filed as activators; EPAC1 agonist qHTS, biochemical assay; response scale: 100% = response to 6.5 mM cAMP; hit rate 0.073% among 360,000; note: potency is the fitted concentration of half-maximal effect; nearly all actives have a fitted effect of over 60% in size
#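 EPAC1 100 nM, Rap1B–BODIPY-GDP 250 nM, unlabeled GDP 50 uM; compound titration; 5 min RT; kinetic read ex480/em540 at 5-min intervals ×30 min; data normalized to 6.5 mM cAMP agonist control.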
# Numbers without * were called inactive; ? = inconclusive; . = not tested or not shown; [ ] = remark or other dose. Unless noted, calls come from the whole dose curve; as a rule, active = well fitted curve in the direction sought with a large enough effect; inconclusive = small, poorly fitted or top-dose-only effect, or another doubt; inactive = no such curve, though single readings can be large; an effect the other way counts as inactive or inconclusive.
SMILES,LDHA inh,USP1-UAF1 inh,EPAC1 antag,EPAC2 antag,EPAC2 agonist,EPAC1 agonist
CCCN1CC=C2C(C#N)=C(N)C(C#N)(C#N)C(c3cccc(OC)c3OC)C2C1 (stereo unspecified),2,-25%,-8%,22µM*,7%,?
CCOC(=O)Nc1ccc(NCc2ccc(F)cc2)nc1N,13,22µM*,?,?,10%,14%
COC(=O)c1ccc(NC(=O)COc2ccc3c(C)c(C)c(=O)oc3c2)cc1,5,.,.,.,.,.
O=C1NC(=O)C2(N1)C(=O)c1cccc3cccc2c13 (stereo unspecified),1,35µM*,40%,59%,?,112µM*
CCc1ccccc1N(C(C)=O)c1nc(COc2ccccc2C(N)=O)cs1,-30*,.,.,.,.,.
O=C1C(Nc2ccc(O)cc2)=C/C(=N/S(=O)(=O)c2cccs2)c2ccccc21,42,4.5µM*,-12%,3%,19%,10%
FC(F)(F)c1cccc(CSc2nc(-c3cccs3)cc(C(F)(F)F)n2)c1,1,.,.,.,.,.
COc1cccc(C(=O)NC2CCNCC2)c1,-3,0%,-6%,-3%,11%,5%
CCOc1cc(CNc2ccc(O)cc2)ccc1OCc1ccc(Cl)cc1Cl,37,8.9µM*,?,35µM*,7%,0%
Cc1cccc(N=C2C(=O)Nc3c(Cl)cccc32)c1,33,-20%,-6%,-5%,7%,9%
CCOc1ccccc1NC(=O)C(=O)c1c[nH]c2ccccc12,0,.,.,.,.,.
OCCN(CCO)c1nc(N2CCCCC2)c2nc(N(CCO)CCO)nc(N3CCCCC3)c2n1,4,28µM*,190%,185%,112µM*,100µM*
COc1cc(C)nc(N2CCCC(C(=O)Nc3cc(Cl)ccc3OC)C2)n1 (stereo unspecified),-4,4%,2%,25µM*,-20%,12%
CCOC(=O)CC1C(=O)NCCN1c1nc2ccc(C)cn2c(=O)c1/C=C1\SC(=S)N(CC(C)C)C1=O (stereo unspecified),-9,13µM*,30%,0%,?,9%
O=C(CN1CCN(C(=O)c2cccnc2)CC1)Nc1ccccc1Cl,-19,.,.,.,.,.
CN1C2CCC1/C(=C/c1cccn1C)C(=O)/C2=C\c1cccn1C,3,28µM*,49%,49%,?,?
Cc1ccc(NC(=O)CN2C(=O)N/C(=C\c3cccn3-c3ccc(C(=O)O)cc3)C2=O)cc1,-22,.,.,.,.,.
CC(OC(=O)c1ccc2ccccc2n1)C(=O)NC(N)=O (stereo unspecified),-6,.,.,.,.,.
CCOC(=O)c1ccc(NC(=O)c2sc3nc(-c4ccncc4)ccc3c2N)cc1,11,.,.,.,.,.
COCOCCn1cc(CN2CCS(=O)(=O)N(Cc3ccc(-c4ccc(F)cc4)cc3)C(CC(C)C)C2=O)nn1 (stereo unspecified),0,-9%,-17%,13µM*,1%,-19%
CNCCCOc1ccc(Cl)cc1C(C)(C)C,-7,-19%,-11%,12%,6%,-8%
COc1cc2ccccc2cc1C(=O)N1CC(C)CC(C)C1 (stereo unspecified),-1,-5%,-4%,28µM*,9%,-3%
Cc1oc2c(c1C(=O)O)C(=O)c1ccccc1C2=O,15,28µM*,-3%,2%,5%,-19%
CC1OC(CC(=O)O)CC2=C1C(=O)c1c(O)cccc1C2=O (stereo unspecified),45,11µM*,?,?,9%,-13%
Cc1cccc(C)c1-n1c(C)cc(/C=N\Nc2ccc([N+](=O)[O-])cn2)c1C,1,-14%,-1%,-2%,4µM*,-18%
SMILES,LDHA inh,USP1-UAF1 inh,EPAC1 antag,EPAC2 antag,EPAC2 agonist,EPAC1 agonist
COc1ccc(S(=O)(=O)N2CCN(C(=O)c3ccc(C)o3)CC2)cc1,-3,-10%,-12%,-10%,-1%,-3%
Cc1cc(C)c(/C=N/NC(=O)C2CC23CCC3)c(C)c1 (stereo unspecified),3,.,.,.,.,.
CC(NC(=O)/C(C#N)=C/c1ccc(N2CCOCC2)cc1)c1ccccc1 (stereo unspecified),2,-10%,-23%,-3%,?,89µM*
CCc1nnc(NS(=O)(=O)c2ccc(NC(=S)NC(=O)/C=C/c3ccc([N+](=O)[O-])cc3)cc2)s1,-2,-11%,-1%,-2%,0%,-2%
CCOc1ccccc1N1CCN(C(=O)c2cc(-c3cc(OC)ccc3OC)nc3ccccc23)CC1,-7,16µM*,?,-2%,9%,7%
Cc1cc(/C=N/NC(N)=S)c(O)c(/C=N/NC(N)=S)c1,-3,?,-13%,25%,?,40µM*
COc1ccccc1-n1cnnc1SC(C)C(=O)c1ccc2c(c1)CCC2 (stereo unspecified),-1,.,.,.,.,.
CCOc1cccc(CNc2ccc(O)cc2)c1OCc1ccc(Cl)cc1,35,25µM*,25µM*,35µM*,-1%,15%
CCN(CC)c1nc(N)c2c(N)nc3c(c2c1C#N)CC(c1ccccc1)O3 (stereo unspecified),26,-12%,-1%,-9%,9%,10%
O=C(NC(C1CC1)C1CC1)c1ccc(Cl)c(Cl)c1,2,.,.,.,.,.
Cc1ccsc1C=Nc1ccc(O)cc1,31,2.2µM*,35µM*,50µM*,10%,12%
N#Cc1c(SCC(=O)NCCc2ccccc2)nc(N2CCOCC2)c2c1CCCC2,-31*,.,.,.,.,.
COc1ccc(CN2CCN(Cc3ccc4ccccc4c3)CC2)cc1OC,-34*,-2%,10%,17%,18%,-5%
COc1ccc(CNC(=O)c2cc(C)nc3onc(C)c23)cc1,3,.,.,.,.,.
